# In PubChem BioAssay (EPA / NIEHS):
# Calls of active or inactive are those of the source. How the source made its calls: active means hit-call score of the fitted dose curve at least 0.9, where 1 is the maximum; inactive means score below 0.9.
# Legend:
# [1] = ATG_M_32_CIS: Attagene CIS-FACTORIAL HepG2 Assay for M32 Transcription Factor (Internal Marker) (AID 2282949); settings: HepG2 Attagene cis-factorial M32 reporter, mRNA; actives raise or lower the signal;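 further: background control marker of the multiplexed CIS panel rather than a real target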
# Outline: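 Internal background marker read-out: RT-PCR/capillary electrophoresis fluorescence of reporter transcripts from transiently transfected HepG2 cells after 24 h chemical exposure. Activity fitted bidirectionally relative to DMSO negative control.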
# [2] = ATG_M_06_CIS: Attagene CIS-FACTORIAL HepG2 Assay for M06 Transcription Factor (Internal Marker) (AID 2282950); settings: HepG2 Attagene CIS-FACTORIAL M06 internal marker reporter; actives raise or lower the signal
# Outline: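 HepG2 liver cells, 24 h exposure. Reporter transcripts from transfected cis-element constructs quantified by RT-PCR/capillary electrophoresis fluorescence. Bidirectional curve fit against DMSO.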
# [3] = molecular target: Hypoxia-inducible factor 1-alpha (Homo sapiens) (UniProt Q16665); assay: ATG_HIF1a_CIS: Attagene CIS-FACTORIAL HepG2 Assay for human Hypoxia Inducible Factor 1 (HIF1A) (AID 2282951); settings: HepG2 Attagene cis-factorial HIF1a reporter transcription; actives raise or lower the signal
# Chain of Hypoxia-inducible factor 1-alpha (Homo sapiens) (Q16665 whole entry, looked up): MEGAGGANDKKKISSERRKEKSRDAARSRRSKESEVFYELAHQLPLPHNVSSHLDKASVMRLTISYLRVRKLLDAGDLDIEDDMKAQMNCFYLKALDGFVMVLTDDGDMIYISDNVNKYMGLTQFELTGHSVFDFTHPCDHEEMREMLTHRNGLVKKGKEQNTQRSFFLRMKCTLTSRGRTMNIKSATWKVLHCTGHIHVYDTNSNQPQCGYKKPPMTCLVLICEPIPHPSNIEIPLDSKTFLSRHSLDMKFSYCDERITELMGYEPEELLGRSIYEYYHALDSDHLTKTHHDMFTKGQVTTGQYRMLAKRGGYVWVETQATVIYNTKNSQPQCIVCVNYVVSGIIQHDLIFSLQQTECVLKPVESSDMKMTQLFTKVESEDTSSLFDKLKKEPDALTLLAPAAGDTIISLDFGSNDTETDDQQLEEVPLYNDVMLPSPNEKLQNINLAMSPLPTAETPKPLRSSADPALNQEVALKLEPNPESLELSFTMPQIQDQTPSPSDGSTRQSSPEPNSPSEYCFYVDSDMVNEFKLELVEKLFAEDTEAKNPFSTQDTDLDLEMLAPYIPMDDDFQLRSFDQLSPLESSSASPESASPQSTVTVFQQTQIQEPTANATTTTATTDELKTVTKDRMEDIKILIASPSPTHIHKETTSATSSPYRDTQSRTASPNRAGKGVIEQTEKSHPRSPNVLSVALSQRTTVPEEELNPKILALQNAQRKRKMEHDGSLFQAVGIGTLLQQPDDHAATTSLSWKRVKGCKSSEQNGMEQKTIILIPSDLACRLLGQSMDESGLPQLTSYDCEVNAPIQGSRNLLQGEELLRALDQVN
# Outline: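 HepG2 cells transiently transfected with multiplexed cis-promoter reporter units; reporter mRNA read 24 h after dosing by RT-PCR, 6-FAM primer-extension labelling, HpaI digestion and capillary electrophoresis. Bidirectional fit versus DMSO baseline.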
# [4] = molecular target: Hepatocyte nuclear factor 6 (Homo sapiens) (UniProt Q9UBC0); assay: ATG_HNF6_CIS: Attagene CIS-FACTORIAL HepG2 Assay for human Hepatocyte Nuclear Factor 6 (HNF6) (AID 2282952); settings: HepG2 Attagene cis-factorial HNF6 reporter transcription; actives raise or lower the signal
# Chain of Hepatocyte nuclear factor 6 (Homo sapiens) (Q9UBC0 whole entry, looked up): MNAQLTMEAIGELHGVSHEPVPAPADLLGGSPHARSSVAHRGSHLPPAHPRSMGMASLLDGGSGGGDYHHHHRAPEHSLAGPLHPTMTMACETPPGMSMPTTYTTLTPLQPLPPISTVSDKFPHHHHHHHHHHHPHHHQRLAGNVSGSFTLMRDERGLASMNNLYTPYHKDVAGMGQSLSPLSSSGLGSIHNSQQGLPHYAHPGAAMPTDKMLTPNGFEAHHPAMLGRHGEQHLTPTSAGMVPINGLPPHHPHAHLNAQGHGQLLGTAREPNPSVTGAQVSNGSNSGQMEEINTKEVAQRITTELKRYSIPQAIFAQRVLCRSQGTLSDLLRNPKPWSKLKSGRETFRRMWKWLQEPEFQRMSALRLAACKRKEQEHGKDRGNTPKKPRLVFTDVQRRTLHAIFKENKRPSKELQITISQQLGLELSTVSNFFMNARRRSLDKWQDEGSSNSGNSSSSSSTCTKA
# Outline: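 Cells are HepG2 carrying transiently transfected cis-promoter reporter units. Treatment lasts 24 h, after which reporter transcripts are reverse-transcribed, amplified, FAM-labelled and sized by capillary electrophoresis. DMSO serves as baseline.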
# [5] = molecular target: Heat shock factor protein 1 (Homo sapiens) (UniProt Q00613); assay: ATG_HSE_CIS: Attagene CIS-FACTORIAL HepG2 Assay for human Heat Shock Transcription Factor 1 (HSE) (AID 2282953); settings: HepG2 HSE cis-reporter, Attagene RNA transcription; actives raise or lower the signal
# Chain of Heat shock factor protein 1 (Homo sapiens) (Q00613 whole entry, looked up, the tested form may be a part): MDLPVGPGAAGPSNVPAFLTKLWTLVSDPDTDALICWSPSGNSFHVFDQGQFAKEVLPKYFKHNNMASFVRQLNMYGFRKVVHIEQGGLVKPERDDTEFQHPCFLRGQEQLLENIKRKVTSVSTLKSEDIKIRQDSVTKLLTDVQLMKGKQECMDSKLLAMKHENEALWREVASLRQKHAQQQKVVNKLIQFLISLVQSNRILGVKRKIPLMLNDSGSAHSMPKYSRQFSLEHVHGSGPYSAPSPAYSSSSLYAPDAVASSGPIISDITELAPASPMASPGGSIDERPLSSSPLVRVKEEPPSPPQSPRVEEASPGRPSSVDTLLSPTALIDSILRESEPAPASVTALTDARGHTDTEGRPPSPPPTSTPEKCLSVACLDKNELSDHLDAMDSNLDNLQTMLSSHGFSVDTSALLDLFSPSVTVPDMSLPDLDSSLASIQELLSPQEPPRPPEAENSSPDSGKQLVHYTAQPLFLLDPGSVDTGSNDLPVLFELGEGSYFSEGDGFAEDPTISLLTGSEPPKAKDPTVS
# Outline: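 Endogenous transcription factor activity captured via cis-promoter reporter units transfected into HepG2; treatment lasted 24 h. Fluorescence intensity of reporter fragments analysed with bidirectional curve fitting, DMSO baseline.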
# [6] = ATG_MRE_CIS: Attagene CIS-FACTORIAL HepG2 Assay for human Metal Responsive Element (MRE) (AID 2282954); settings: HepG2 MRE cis-reporter transcription, Attagene multiplex; actives raise or lower the signal
# Outline: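 HepG2 cells transiently transfected with multiple cis-element reporter units measure endogenous MTF1-driven transcription. After 24 h compound exposure, reporter mRNA is quantified by RT-PCR with 6-FAM labelling, HpaI digestion and capillary electrophoresis; bidirectional fits versus DMSO.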
# [7] = ATG_PBREM_CIS: Attagene CIS-FACTORIAL HepG2 Assay for human Phenobarbital-responsive Enhancer Module (PBREM) (AID 2282955); settings: HepG2 PBREM cis-reporter, Attagene multiplexed transcription; actives raise or lower the signal
# Outline: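 HepG2 cells transiently transfected with multiple cis-regulated reporter transcription units; endogenous factor activity at the PBREM element measured as reporter mRNA 24 h after dosing, via RT-PCR and capillary electrophoresis of fluorescent fragments; bidirectional fitting versus DMSO.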
# [8] = molecular target: Paired box protein Pax-6 (Homo sapiens) (UniProt P26367); assay: ATG_Pax6_CIS: Attagene CIS-FACTORIAL HepG2 Assay for human Paired Box 6 (PAX6) (AID 2282956); settings: HepG2 CIS-FACTORIAL PAX6 reporter transcription, RNA readout; actives raise or lower the signal
# Chain of Paired box protein Pax-6 (Homo sapiens) (P26367 whole entry, looked up): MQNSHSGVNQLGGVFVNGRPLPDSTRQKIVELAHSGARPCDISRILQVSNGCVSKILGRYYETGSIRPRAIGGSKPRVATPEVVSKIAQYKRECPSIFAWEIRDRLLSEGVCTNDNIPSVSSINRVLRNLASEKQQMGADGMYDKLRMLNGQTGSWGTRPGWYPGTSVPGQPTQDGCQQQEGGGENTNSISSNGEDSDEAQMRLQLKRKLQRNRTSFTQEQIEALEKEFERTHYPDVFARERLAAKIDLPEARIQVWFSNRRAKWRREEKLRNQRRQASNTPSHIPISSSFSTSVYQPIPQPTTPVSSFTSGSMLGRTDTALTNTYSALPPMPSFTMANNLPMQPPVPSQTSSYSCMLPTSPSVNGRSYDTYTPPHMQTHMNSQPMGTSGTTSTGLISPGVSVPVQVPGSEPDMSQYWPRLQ
# Outline: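 Transient MRTU transfection of HepG2 → compound exposure 24 h → TriZol RNA, oligo(dT) RT → PCR, 6-FAM primer extension, HpaI cut → capillary electrophoresis; activity fitted both directions against DMSO.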
# [9] = ATG_PXRE_CIS: Attagene CIS-FACTORIAL HepG2 Assay for human Pregnane X Receptor Element (PXRE) (AID 2282957); settings: HepG2 Attagene CIS-FACTORIAL PXRE reporter, mRNA; actives raise or lower the signal
# Outline: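 Multiplexed cis-reporter assay in transiently transfected human HepG2 cells; 24 h chemical exposure. Reporter transcripts quantified by RT-PCR with fluorescent labeling and capillary electrophoresis.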
# [10] = ATG_PPRE_CIS: Attagene CIS-FACTORIAL HepG2 Assay for human Peroxisome Proliferator-activated Response Element (PPRE) (AID 2282958); settings: HepG2 PPRE cis-element reporter, Attagene transcription factor profiling; actives raise or lower the signal
# Outline: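 HepG2 cells transiently transfected with multiplexed cis-element reporter units measure endogenous transcription factor activity. After 24 h compound exposure, reporter mRNA is quantified by RT-PCR, 6-FAM labeling, HpaI digestion and capillary electrophoresis; bidirectional fits are made against DMSO baseline.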
Compound,outcome [1],outcome [2],outcome [3],outcome [4],outcome [5],outcome [6],outcome [7],outcome [8],outcome [9],outcome [10],AC50 [3],AC50 [6],AC50 [8],AC50 [9],AC50 [5],AC50 [1],AC50 [4],AC50 [7],AC50 [10]
CC(C)(C)C1CCCCC1O (stereo not given),inactive,inactive,inactive,inactive,inactive,inactive,inactive,inactive,inactive,inactive,–,–,–,–,–,–,–,–,–
C=CC(=O)OCC(CO)(COCC(COC(=O)C=C)(COC(=O)C=C)COC(=O)C=C)COC(=O)C=C,inactive,inactive,–,inactive,inactive,–,inactive,–,inactive,inactive,2.92 µM (active),2.9 µM (active),2.71 µM (active),–,–,–,–,–,–
CC(=O)Nc1ccc(S(N)(=O)=O)cc1,inactive,inactive,inactive,inactive,inactive,inactive,inactive,inactive,inactive,inactive,–,–,–,–,–,–,–,–,–
COC(O)c1ccccc1 (stereo not given),inactive,inactive,inactive,inactive,inactive,inactive,inactive,inactive,–,inactive,–,–,–,75.1 µM (active),–,–,–,–,–
C=CC(=O)OCCN(CC)CC,inactive,inactive,inactive,inactive,–,–,inactive,–,–,inactive,–,62.9 µM (active),58.9 µM (active),66.9 µM (active),152 µM (active),–,–,–,–
CCCCCCCCCCCCCC[n+]1ccccc1,inactive,inactive,inactive,inactive,inactive,inactive,inactive,–,–,inactive,–,–,11.1 µM (active),11.1 µM (active),–,–,–,–,–
Cc1cc(Cc2cc(C)cc(C(C)(C)C)c2O)c(O)c(C(C)(C)C)c1,–,inactive,–,–,inactive,inactive,–,inactive,–,inactive,41.4 µM (active),–,–,0.0497 µM (active),–,100 µM (active),176 µM (active),151 µM (active),–
Brc1ccc(Oc2ccc(Br)cc2Br)cc1,inactive,inactive,inactive,inactive,inactive,inactive,inactive,inactive,inactive,inactive,–,–,–,–,–,–,–,–,–
C=CC(F)(F)C(F)(F)C(F)(F)C(F)(F)F,inactive,inactive,inactive,inactive,inactive,inactive,inactive,inactive,inactive,inactive,–,–,–,–,–,–,–,–,–
CCC(C)c1nccnc1OC (stereo not given),inactive,inactive,inactive,inactive,inactive,inactive,inactive,inactive,inactive,inactive,–,–,–,–,–,–,–,–,–
CCOC(OCC)C(=O)c1ccccc1,inactive,inactive,inactive,inactive,inactive,inactive,inactive,inactive,–,inactive,–,–,–,36.8 µM (active),–,–,–,–,–
Cc1ccc(N=Nc2c(O)ccc3ccccc23)c(C)c1,inactive,inactive,–,inactive,–,inactive,inactive,inactive,–,inactive,13.2 µM (active),–,–,2.81 µM (active),3.78 µM (active),–,–,–,–
Cc1cccc2c1ccc1ccccc12,inactive,inactive,inactive,inactive,inactive,inactive,inactive,inactive,–,inactive,–,–,–,27.4 µM (active),–,–,–,–,–
COC(=O)C(F)(F)C(F)(F)C(F)(F)C(F)(F)C(F)(F)F,inactive,inactive,inactive,inactive,inactive,inactive,inactive,inactive,inactive,inactive,–,–,–,–,–,–,–,–,–
O=C(O)CCC(F)(F)C(F)(F)C(F)(F)C(F)(F)C(F)(F)F,inactive,inactive,inactive,inactive,inactive,inactive,inactive,inactive,inactive,inactive,–,–,–,–,–,–,–,–,–
O=C1c2ccc(O)c(O)c2C(=O)c2c(O)ccc(O)c21,inactive,inactive,–,inactive,inactive,inactive,inactive,inactive,–,inactive,12.6 µM (active),–,–,13.5 µM (active),–,–,–,–,–
C=CC(=C)CC/C=C(\C)CCC=C(C)C,inactive,inactive,inactive,inactive,inactive,inactive,inactive,inactive,–,inactive,–,–,–,3.39 µM (active),–,–,–,–,–
CCc1cccc(CC)c1NC(=O)C(=O)O,inactive,inactive,inactive,inactive,inactive,inactive,inactive,inactive,inactive,inactive,–,–,–,–,–,–,–,–,–
CCCCCCC(C)(C)C(=O)O,inactive,inactive,–,inactive,–,inactive,inactive,–,–,–,188 µM (active),–,164 µM (active),27.4 µM (active),187 µM (active),–,–,–,55.5 µM (active)
FC(F)(F)C(F)(F)C(F)(F)Br,inactive,inactive,inactive,inactive,inactive,inactive,inactive,inactive,inactive,inactive,–,–,–,–,–,–,–,–,–
C=CC(=O)OCCC(F)(F)C(F)(F)C(F)(F)C(F)(F)C(F)(F)C(F)(F)C(F)(F)C(F)(F)F,inactive,inactive,inactive,inactive,inactive,inactive,inactive,inactive,inactive,inactive,–,–,–,–,–,–,–,–,–
C=Cc1ccc(O)c(OC)c1,inactive,inactive,inactive,inactive,inactive,inactive,inactive,inactive,–,–,–,–,–,26.6 µM (active),–,–,–,–,13 µM (active)
